Data: PubChem BioAssay
Results filed as inconclusive are left out. The source made the active and inactive calls.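 The calls were made as follows, unless noted: active = normalized viability below 100% at a tested concentration; inactive = the rest.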

Experiments:
[1] = viability loss in pontine glioma line – cell-based, JHH-DIPG-1, MIPE4.0, CellTiter-Glo, qHTS, dose response (AID 1347062; cut-off not given, nearly all actives have AC50 up to about 27 µM;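 as to AC50: cells exposed to compound for two days before readout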); conditions: JHH-DIPG-1 viability, CellTiter-Glo ATP luminescence
[2] = viability loss in pontine glioma line – cell-based, SU-DIPG-IV, MIPE4.0, CellTiter-Glo, qHTS, dose response (AID 1347063; cut-off not given, nearly all actives have AC50 up to about 30 µM;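 also: compound exposure lasted 48 hours before the viability readout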); conditions: CellTiter-Glo ATP luminescence
[3] = viability loss in pontine glioma line – cell-based, SU-DIPG-XIII, MIPE5.0, CellTiter-Glo, qHTS, dose response (AID 1347064; cut-off not given, nearly all actives have AC50 up to about 23 µM;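 as to AC50: cells exposed to compound for 48 hours before the viability read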); conditions: CellTiter-Glo ATP luminescence
[4] = viability loss in pontine glioma line – cell-based, SU-DIPG-XXV, MIPE5.0, CellTiter-Glo, qHTS, dose response (AID 1347065; cut-off not given, nearly all actives have AC50 up to about 26 µM;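 also: cells exposed to compound for 48 hours before ATP readout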); conditions: CellTiter-Glo ATP luminescence
[5] = JHH-DIPG-1 glioma cell viability, MIPE5.0 library, CellTiter-Glo luminescence, qHTS (AID 1347067; cut-off not given, nearly all actives have AC50 up to about 26 µM;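 also: cells exposed to compound for 48 hours before readout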); conditions: JHH-DIPG-1 glioma viability, CellTiter-Glo ATP luminescence
[6] = growth inhibition of DIPG cells – cell-based, MIPE5.0 library, qHTS (AID 1347068; cut-off not given, nearly all actives have IC50 up to about 30 µM;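 as to IC50: cells exposed to compound for 48 hours before viability readout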); conditions: SU-DIPG-XXV viability
[7] = growth inhibition of DIPG cells – cell-based, MIPE4.0 library, CellTiter-Glo luminescence, qHTS (AID 1347066; cut-off not given, nearly all actives have AC50 up to about 30 µM;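 also: cells exposed to compound for 48 hours before readout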); conditions: SU-DIPG-VI viability, CellTiter-Glo ATP luminescence
[8] = compounds altering HSF1 focus formation in cells – imaging, Selleck Cancer Library (AID 1347162; in the data active = plate-normalised HSF1 focus index below about 0.46); conditions: human cells, HSF1 nuclear foci imaging, at 10 µM; SSMD: measured here: HSF1 foci SSMD mean; cell count: measured here: cell number; plate-normalised HSF1 focus index: stronger effect = lower value
[9] = viability loss in pontine glioma line – cell-based, SU-DIPG-XIII, MIPE4.0, CellTiter-Glo, qHTS, dose response (AID 1347061; cut-off not given, nearly all actives have AC50 up to about 37 µM;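 also: cells exposed to compound for 48 hours before readout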); conditions: CellTiter-Glo ATP luminescence
[10] = viability loss with induced miR-34 in A549 – imaging, A549 dox-inducible miR-34, nuclei and caspase counts, primary screen (AID 1347080;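 active = compounds whose cell count with miR-34 switched on is under 0.7 times the count with it off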); conditions: A549 miR-34 inducible, Hoechst nuclei count, 48 h
[11] = MELAS cybrid and Rieske KO viability enhancers – cell-based, MELAS cybrids, Rieske KO mouse fibroblasts, CellTiter-Glo, primary screen (AID 1508586;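 active = mean z-score across replicates of 1.96 or higher in either the MELAS or the Rieske mutant cell line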;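 also: z relative to plate mean and SD of compound and empty wells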); conditions: low glucose
[12] = drug combination growth inhibition, ovarian cancer – cell-based, oncology-focused library, rucaparib conditional, profiling panel (AID 1508598); conditions: patient-derived ovarian cancer cells, CellTiter-Glo viability, 144 h, stronger effect = lower value
[13] = stronger effect = lower value, cell number ratio, induced over uninduced
[14] = measured here: relative caspase fold change +Dox/-Dox
[15] = measured here: total cells with miR-34 induction, stronger effect = lower value
[16] = measured here: total cells without miR-34 induction
[17] = MELAS cybrid survival, CellTiter-Glo 48 h, stronger effect = higher value
[18] = Rieske KO mouse fibroblast survival, CellTiter-Glo 72 h
[19] = at 0.000305 µM, OCI-C5x cells, with rucaparib 10 µM, 100% = cells with rucaparib alone
[20] = at 0.000305 µM, OCI-C5x cells, without rucaparib
[21] = at 0.000305 µM, OCI-P5x cells, with rucaparib 20 µM, 100% = cells with rucaparib alone
[22] = at 0.000305 µM, OCI-P5x cells, without rucaparib
[23] = at 0.00122 µM, OCI-C5x cells, with rucaparib 10 µM, 100% = cells with rucaparib alone
[24] = at 0.00122 µM, OCI-C5x cells, without rucaparib
[25] = at 0.00122 µM, OCI-P5x cells, with rucaparib 20 µM, 100% = cells with rucaparib alone
[26] = at 0.00122 µM, OCI-P5x cells, without rucaparib
[27] = at 0.00488 µM, OCI-C5x cells, with rucaparib 10 µM, 100% = cells with rucaparib alone
[28] = at 0.00488 µM, OCI-C5x cells, without rucaparib
[29] = at 0.00488 µM, OCI-P5x cells, with rucaparib 20 µM, 100% = cells with rucaparib alone
[30] = at 0.00488 µM, OCI-P5x cells, without rucaparib
[31] = at 0.0195 µM, OCI-C5x cells, with rucaparib 10 µM, 100% = cells with rucaparib alone
[32] = at 0.0195 µM, OCI-C5x cells, without rucaparib
[33] = at 0.0195 µM, OCI-P5x cells, with rucaparib 20 µM, 100% = cells with rucaparib alone
[34] = at 0.0195 µM, OCI-P5x cells, without rucaparib
[35] = at 0.0781 µM, OCI-C5x cells, with rucaparib 10 µM, 100% = cells with rucaparib alone
[36] = at 0.0781 µM, OCI-C5x cells, without rucaparib
[37] = at 0.0781 µM, OCI-P5x cells, with rucaparib 20 µM, 100% = cells with rucaparib alone
[38] = at 0.0781 µM, OCI-P5x cells, without rucaparib
[39] = at 0.313 µM, OCI-C5x cells, with rucaparib 10 µM, 100% = cells with rucaparib alone
[40] = at 0.313 µM, OCI-C5x cells, without rucaparib
[41] = at 0.313 µM, OCI-P5x cells, with rucaparib 20 µM, 100% = cells with rucaparib alone
[42] = at 0.313 µM, OCI-P5x cells, without rucaparib
[43] = at 1.25 µM, OCI-C5x cells, with rucaparib 10 µM, 100% = cells with rucaparib alone
[44] = at 1.25 µM, OCI-C5x cells, without rucaparib
[45] = at 1.25 µM, OCI-P5x cells, with rucaparib 20 µM, 100% = cells with rucaparib alone
[46] = at 1.25 µM, OCI-P5x cells, without rucaparib
[47] = at 5 µM, OCI-C5x cells, with rucaparib 10 µM, 100% = cells with rucaparib alone
[48] = at 5 µM, OCI-C5x cells, without rucaparib
[49] = at 5 µM, OCI-P5x cells, with rucaparib 20 µM, 100% = cells with rucaparib alone
[50] = at 5 µM, OCI-P5x cells, without rucaparib

Cc1cc(Nc2cc(NC(=O)c3c(Cl)cccc3Cl)ccn2)nc(N)n1
active: AC50 [1] 18.7 µM | AC50 [2] 18.7 µM | AC50 [3] 8.33 µM | AC50 [4] 9.34 µM | AC50 [5] 9.34 µM | IC50 [6] 18.6 µM

Cn1cc(-c2ccncc2)c(-c2ccc(OCc3ccc4ccccc4n3)cc2)n1
active: AC50 [4] 23.5 µM
inactive: outcome [1] | outcome [2] | outcome [7] | outcome [6]

Cn1cc(-c2[nH]c3cc(NC(=O)[C@H](N)C4CCCCC4)cc4c3c2C=NNC4=O)cn1
active: AC50 [1] 0.418 µM | AC50 [2] 1.18 µM | AC50 [3] 2.09 µM | AC50 [4] 1.18 µM | AC50 [5] 16.6 µM | IC50 [6] 4.68 µM
6990: cell count [8]
inactive: plate-normalised HSF1 focus index [8] 0.932
-1.12: SSMD [8]

Oc1ccc(C2=Cc3ccc(O)cc3OC2)cc1
active: AC50 [1] 8.33 µM | AC50 [2] 3.32 µM
inactive: outcome [4]

CNC1CCC(N(Cc2cccc(-c3ccncc3)c2)C(=O)c2sc3ccccc3c2Cl)CC1 (stereo unspecified)
active: AC50 [1] 14.8 µM | AC50 [2] 16.6 µM | AC50 [4] 11.8 µM | AC50 [7] 18.7 µM | AC50 [5] 20.9 µM | IC50 [6] 9.34 µM

Nc1cccc(S(=O)(=O)N2CCCN(S(=O)(=O)c3ccc4c(c3)OCCO4)CC2)c1
inactive: outcome [9] | outcome [7] | outcome [6]

Nc1nccc(Oc2ccc(NC(=O)c3c[nH]cc(-c4ccc(F)cc4)c3=O)cc2F)c1Cl
7750: cell count [10, 15]
7240: cell count [8]
-0.396: SSMD [8]
inactive: fold change [10, 13] 0.93 | plate-normalised HSF1 focus index [8] 0.991 | z-score [11, 17] -0.165 | viability [12, 19] 110% | viability [12, 20] 130% | viability [12, 21] 100% | viability [12, 22] 117% | viability [12, 23] 108% | viability [12, 24] 127% | viability [12, 25] 101% | viability [12, 26] 114% | viability [12, 27] 118% | viability [12, 28] 134% | viability [12, 29] 106% | viability [12, 30] 111% | viability [12, 31] 117% | viability [12, 32] 140% | viability [12, 34] 107% | viability [12, 35] 104% | viability [12, 36] 122% | viability [12, 37] 106% | viability [12, 39] 133% | viability [12, 40] 122% | viability [12, 41] 102% | viability [12, 43] 132% | viability [12, 44] 123% | viability [12, 46] 101% | viability [12, 47] 149% | viability [12, 48] 139%
active: AC50 [1] 18.7 µM | AC50 [2] 16.6 µM | AC50 [3] 14.8 µM | AC50 [7] 26.4 µM | IC50 [6] 23.5 µM | viability [12, 33] 98.3% | viability [12, 38] 98.3% | viability [12, 42] 99.4% | viability [12, 45] 99.9% | viability [12, 49] 59% | viability [12, 50] 89.1%
8330: cell count [10, 16]
0.168: z-score [11, 18]
0.882: fold change [10, 14]

Nc1nc(OCc2ccccc2)c2[nH]cnc2n1
1.25: fold change [10, 14]
9960: cell count [10, 16]
inactive: outcome [1] | outcome [2] | outcome [4] | outcome [7] | outcome [5] | outcome [6] | fold change [10, 13] 0.895
8910: cell count [10, 15]

CCCS(=O)(=O)Nc1ccc(F)c(C(=O)c2c[nH]c3ncc(-c4ccc(Cl)cc4)cc23)c1F
5420: cell count [10, 15]
active: AC50 [2] 14.8 µM | viability [12, 20] 96.8% | viability [12, 21] 95.6% | viability [12, 22] 93% | viability [12, 25] 99.5% | viability [12, 26] 96.2% | viability [12, 30] 99% | viability [12, 41] 93.7% | viability [12, 43] 49.6% | viability [12, 44] 35% | viability [12, 45] 45.5% | viability [12, 46] 10.7% | viability [12, 47] 97.9% | viability [12, 49] 49.3% | viability [12, 50] 16.3%
6960: cell count [8]
7100: cell count [10, 16]
-0.424: z-score [11, 18]
inactive: outcome [1] | outcome [3] | outcome [7] | outcome [6] | fold change [10, 13] 0.763 | plate-normalised HSF1 focus index [8] 1.15 | z-score [11, 17] -0.461 | viability [12, 19] 120% | viability [12, 23] 112% | viability [12, 24] 111% | viability [12, 27] 123% | viability [12, 28] 106% | viability [12, 29] 103% | viability [12, 31] 107% | viability [12, 32] 107% | viability [12, 33] 107% | viability [12, 34] 102% | viability [12, 35] 105% | viability [12, 36] 107% | viability [12, 37] 103% | viability [12, 38] 104% | viability [12, 39] 106% | viability [12, 40] 107% | viability [12, 42] 105% | viability [12, 48] 105%
2.8: SSMD [8]
1: fold change [10, 14]

C/C=C(/C)C(=O)O[C@H]1C(C)=C[C@]23C(=O)[C@@H](C=C(CO)[C@@H](O)[C@]12O)[C@H]1[C@@H](C[C@H]3C)C1(C)C
active: AC50 [7] 20.9 µM
inactive: outcome [9]

CC(C)C[C@H](NC(=O)c1cc2ccccc2s1)C(=O)N1CCN(C(=O)[C@H](CO)NS(=O)(=O)c2ccc(Cl)cc2Cl)CC1
active: AC50 [2] 20.9 µM | AC50 [4] 20.9 µM | AC50 [7] 23.5 µM
inactive: outcome [1]

COc1ccc(Cn2ccc3ccc(C(=O)NO)cc32)cc1
0.636: z-score [11, 18]
inactive: outcome [1] | outcome [2] | outcome [4] | outcome [7] | outcome [5] | fold change [10, 13] 0.793 | z-score [11, 17] -0.343
6690: cell count [10, 16]
0.954: fold change [10, 14]
5300: cell count [10, 15]
